From PubChem BioAssay (NCI)
About 83,000 compounds went through this panel and 20% of them were active in at least one assay; those are over-represented in the sample as a whole.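 Step 1: grow cells in 96-well plates. Step 2: add test compound at a single concentration. Step 3: incubate 48 h. Step 4: record percent growth.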 Unmarked numbers belong to inactive results. Activity calls are given as the source filed them. Rule for the calls: active = growth percent below 10; inactive = the rest.

What follows are compounds tested on MDA-MB-468 breast (assay: NCI-60 one-dose screen, 48 h (100 = growth as untreated, 0 = no growth, -100 = all killed)). Details: 10 µM unless noted.

Row | SMILES | growth
1 | CCC(C)C1CCC(O)CC1 (stereo not drawn) | 101%
2 | C=C1C(=O)O[C@H]2[C@H]1CC/C(COC(=O)CCSSCCC(=O)OC/C1=C/CC[C@@]3(C)O[C@H]3[C@H]3OC(=O)C(=C)[C@@H]3CC1)=C\CC[C@@]1(C)O[C@@H]21 | -54% (active)
3 | COc1cccc2c(=O)c3c(sc12)c(NCCCN)nc1ccccc13 | -8% (active)
4 | OCCc1ccc(Cl)cc1 | 103%
5 | Cc1cc(Cl)nc(N2CCN(CCNc3ccnc4cc(Cl)ccc34)CC2)n1 | 4.38% (active)
6 | Cc1c(Cl)cccc1NC(=O)c1sc2nc3c(cc2c1N)CCCCCC3 | 26.5%
7 | c1ccc(-c2nc3nonc3nc2-c2ccccc2)cc1 | 38.9%
8 | CC(C)(C)[Si](C)(C)OC1[C@@H](O[Si](C)(C)C(C)(C)C)[C@@H](CNC(=O)NC(=O)CCl)O[C@H]1n1cnc2c(NC(=O)Nc3ccccc3)ncnc21 (stereo partly drawn) | -64.6% (active)
9 | Cc1ccccc1/C=C/C(=O)c1cccc(OCCCOc2cccc(C(=O)/C=C/c3ccccc3C)c2)c1 | 108% [3 µM]
10 | CCCCCCCCCCCCCCCCN(C(C)c1ccccc1)S(=O)(=O)c1ccc(OC)c(N)c1 (stereo not drawn) | 119%
11 | Cn1c(=O)cc(NC(=O)CN2CCN(c3cc4c(cc3F)c(=O)c(C(=O)O)cn4C3CC3)CC2)[nH]c1=O | 92.6%
12 | CC(=O)c1nc2ccccc2n1CCNC(N)=O | 60.8%
13 | N#CSc1c[nH]c2cccc(/C=C/C(=O)/C=C(/C=C/c3cccc4[nH]cc(SC#N)c34)OB(F)F)c12 | -32% (active)
